ABHD5-PLIN5 inh: ABHD5-PLIN5 protein interaction inhibition; Q00G26+Q8WTS1; Split G. princeps luciferase complementation, luminescence, 4 h; inhibition, % at 4 µM; 360,000 tested, 0.78% active;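 active = inhibition above the mean inhibition across every tested compound plus 3 SD, cut at about 22% in these data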;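 also: 0% = DMSO only wells and the 100% control is not disclosed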
TLR9-MyD88 block: TLR9-MyD88 interaction inhibition. inhibition, % at 4.98 µM. 340,000 tested, 0.21% active. Q9NR96+Q99836. CHO BLA complementation TLR9-MyD88, CCF4 FRET ratio;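 active = inhibition above the mean over all tested compounds plus 3 SD, cut at about 21% in these data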;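 also: 0% = DMSO only wells and 100% = clavulanate BLA inhibitor control wells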
TLR4 MyD88 comp: TLR4-MyD88 interaction inhibition in cells; O00206+Q99836; HeLa CL3-4 TLR4/MyD88 BLA complementation, FRET ratio; inhibition, % at 8.4 µM; 200,000 tested, 0.18% active; in the data active = inhibition above about 25%;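 also: 0% = vehicle and 100% = reference inhibitor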
NOD2-RIPK2 inh: blocks binding of human NOD2 to RIPK2 | O43353 | CHO BLA complementation NOD2-RIPK2, CCF4 ratio | inhibition, % at 4.98 µM | 360,000 tested, 0.38% active; in the data active = inhibition above about 21%;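 also: 0% = vehicle only and 100% = reference blocker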
NOD2 RIPK2 conf: confirmation of human NOD2-RIPK2 interaction inhibitors | CHO cells, NOD2-RIPK2 BLA complementation, CCF4 FRET | 1,200 tested, 70% active | shares compounds with NOD2-RIPK2 inh | AID 624370 | inhibition, % at 4.98 µM;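 active = mean inhibition across replicates above a set limit taken from the earlier primary screen, cut at about 21% in these data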;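 also: 0% = DMSO-only wells and the high end = clavulanate BLA-blocked wells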
BLA counter: counter-screen for NOD2-RIPK2 interaction inhibitors: BLA reporter; inhibition, % at 4.98 µM; AID 624371; shares compounds with NOD2-RIPK2 inh; CHO BLA reporter, CCF4 FRET ratio, counterscreen; 1,200 tested, 57% active;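 active = mean inhibition above the low-control mean inhibition plus three low-control SD, cut at about 11% in these data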;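 also: 0% = DMSO only wells and 100% = clavulanate high control wells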
Active calls of the source: *; / = no result shown; ! = not active in a repeat. Sampled rows, rich in hits. Any-hit rate of the full collection: about 1.2%.

SMILES	ABHD5-PLIN5 inh	TLR9-MyD88 block	TLR4 MyD88 comp	NOD2-RIPK2 inh	NOD2 RIPK2 conf	BLA counter
COc1cccc(-c2sc3ccc(OC)cc3c2-c2ccc(OCCN(C)C)cc2)c1	21	-4	/	10	/	/
Cc1c(Cl)ccc2c(C(=O)NCCN3CCCCC3)cc(-c3ccccn3)nc12	22	1	-4	10	/	/
O=c1oc2ccccc2cc1-c1nc(-c2cccs2)cs1	-5	20	17	32*	43*	51*
COc1ccccc1-c1nnc(Nc2nc3c(OC)cccc3s2)o1	5	18	15	26*	19	3
OC[C@@H]1[C@@H](c2ccc(Cl)cc2)C(c2cccc(Cl)c2)=NN1c1ccccc1	-13	2	/	34*	30*	59*
Cc1ccc2c(c1)c(N=O)c(O)n2Cc1ccc(Cl)cc1	-6	13	17	1	/	/
COc1ccc(N=c2ssnc2Cl)cc1	0	-9	-2	-5	/	/
O=C1CCC(=O)N1c1nc2n(n1)C(c1ccccc1)C=C(c1ccc(Br)cc1)N2 (stereo not drawn)	6	14	10	39*	16	12*
C=C1CC2(OC1=O)c1ccccc1CCc1ccccc12	60*	16	/	84*	90*	25*
CC1=CC(C)(C)Nc2ccc(OC(=O)C(Cc3ccccc3)N3C(=O)c4ccccc4C3=O)cc21 (stereo not drawn)	0	6	-7	-7	/	/
Cc1cc(C(=O)CN2C(=O)c3cccc(N)c3C2=O)c(C)n1Cc1cccs1	-4	20	22	24*	29*	42*
CCCCCNC(=O)C(c1ccc(OC)cc1)n1c(=O)c(-c2cc3ccccc3[nH]2)nc2ccccc21 (stereo not drawn)	-14	/	/	44*	39*	62*
O=C(COc1ccccc1C(=O)NCc1ccccc1)Nc1ccccc1	0	10	/	-11	/	/
Cc1c(C(=O)Nc2ccccc2)c2ccc(C(F)(F)F)cc2n1O	-7	/	/	34*	28*	10
CCOC(=O)Nc1ccc2c(c1)N(C(=O)CCN1CCOCC1)c1ccccc1S2	1	0	4	1	/	/
CCCC(=O)OCCNc1cc(SCc2ccco2)c2nonc2c1[N+](=O)[O-]	14	6	1	1	/	/
CC1=CC(=O)C=C(C)C1=NOS(=O)(=O)c1ccccc1	-18	-1	2	27*	31*	-4
CCOC(=O)/C=c1/s/c(=C/c2ccc3cc(OC)ccc3c2)c(=O)n1CC(=O)NCc1ccc2c(c1)OCO2	-4	-4	/	25*	44*	53*
COc1cc([N+](=O)[O-])ccc1NC(=O)CSc1n[nH]c(C(C)C)n1	-5	-3	-10	5	/	/
COC(=O)c1cc2c(cc1NC(=O)CSCCc1ccccn1)OCO2	4	-3	-6	25*	4	-1
Cc1[nH]n(-c2ccccc2)c(=O)c1C=Nc1cccc2cccnc12	-2	19	12	32*	35*	32*
Cc1cc(NC(=O)CCN2C(=O)/C(=C/c3ccccc3Cl)SC2=S)no1	-1	0	-13	34*	-10	-2
CCCCCCN1CCN(C2CN(Cc3ccccc3)S(=O)(=O)C2)CC1 (stereo not drawn)	1	/	/	-13	/	/
NC(=S)N/N=C1/CCSc2ccc3ccccc3c21	-11	3	0	23*	1	-2
CCOC(=O)N1CCC(NC(=O)c2ccc3c(c2)N=C(C)c2c(C)ccc(C)c2S3)CC1	-3	14	/	24*	16	-1
SMILES	ABHD5-PLIN5 inh	TLR9-MyD88 block	TLR4 MyD88 comp	NOD2-RIPK2 inh	NOD2 RIPK2 conf	BLA counter
COc1cc(OC)c(C#N)c(S(=O)(=O)Cc2ccccc2)c1	0	8	-7	-2	/	/
CCN(CC)S(=O)(=O)c1cc(NC(=O)Cn2ncc(Cl)c(Cl)c2=O)ccc1C	9	19	/	22*	35*	9
O=C(NC1CCCc2c1cnn2-c1ccccc1F)c1ccncc1 (stereo not drawn)	12	-7	/	-9	/	/
COc1ccc(CCNC(=O)/C=C/c2ccco2)cc1	7	2	/	-4	/	/
CCOC(=O)C1(C)CCN1C(=O)c1cc(F)ccc1C (stereo not drawn)	3	/	/	-24	/	/
CCN(C(=O)c1cccnc1SC)C12CC3CC(CC(C3)C1)C2	0	-6	/	2	/	/
CCCCCNC(=O)C(c1ccnc2ccccc12)n1c(=O)c(-c2cc3ccccc3[nH]2)nc2ccccc21 (stereo not drawn)	2	/	/	51*	46*	67*
N#CC1=C(N)Oc2cc(N)ccc2C1c1ccccc1Cl (stereo not drawn)	-3	-4	/	28*	-2	-1
COc1ccc(/C=C(\NC(=O)c2ccco2)C(=O)NCCc2nc3ccccc3[nH]2)cc1	-2	/	/	-8	/	/
CC(C)NS(=O)(=O)c1ccc(OCC(=O)N2CCN(c3ccccc3)CC2)cc1	-5	2	7	68*	-6	-3
N#Cc1ccc(NC(=O)Cn2c3[n+](c4ccc(C(F)(F)F)cc42)CCCCC3)cc1	10	7	17	-6	/	/
S=C(Nc1ccc(Cl)cc1)c1nc2ccccc2s1	-2	-3	16	-14	/	/
COC(=O)CCNC(=O)c1ccc2nc(Cc3ccc(OC)c(OC)c3)oc2c1	-1	9	/	22*	-3	0
CCSc1nnc2ccc(-c3ccco3)nn12	4	3	12	-3	/	/
CN1CCN(Cc2c(O)c(Cl)cc3c(-c4ccccc4)cc(=O)oc23)CC1	0	5	5	21*	21*	24*
CCCCCNC(=O)C(C1CC1)n1c(=O)c(-c2ccccc2)nc2ccccc21 (stereo not drawn)	4	/	/	-2	/	/
COc1cc(OC)cc(-n2nnnc2SCC(=O)N2CCCC2)c1	10	-1	5	-4	/	/
CCc1ccc(Nc2n[n+](-c3ccccc3)c(-c3ccc(N(CC)CC)cc3)s2)cc1	4	11	/	29*	69*	76*
O=C(c1cn(-c2ccccc2)nc1-c1cccs1)N1CCOCC1	6	2	5	-8	/	/
CC(=O)Nc1ccc(NC(=O)c2cc(-c3ccc(F)cc3C)n[nH]2)cc1	8	/	/	28*	-21	-8
CCCCNc1c(-c2ccc(OC)c(SC3CCCCC3)c2)nc2ccc(C)cn12	-13	-7	/	53*!	20	10
Cc1cc(Br)ccc1NC(=O)CNC(=O)Cn1ncc(Cl)c(Cl)c1=O	-2	5	-3	25*	36*	4
Cc1ccc(S(=O)(=O)/N=C/N(C)C)cc1	-7	8	-3	-4	/	/
CCC(OC(=O)c1ccc(S(C)(=O)=O)c([N+](=O)[O-])c1)C(=O)NC1C2CC3CC(C2)CC1C3 (stereo not drawn)	7	/	/	14	/	/

Screens from PubChem.
